# From PubChem
# A selection: hits, their analogues and other compounds. The true share with any hit is near 1.9%.
# Insulin prom inh: TRM-6 insulin promoter activity inhibition | TRM-6 cells (human fetal islet line), insulin promoter-eGFP reporter, imaging; reporter expression induced with tamoxifen | inhibition, % at 2 µM | hit rate 0.9% among 130,000 | AID 1273;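 active means inhibition above the mean plus 3 SD, with well images judged a real hit on visual review, cut at about 60% in these data, passing the limit was not always enough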
# HMGR II inh: blocks class II HMG-CoA reductase of Enterococcus faecalis. purified E. faecalis HMGR, NADPH absorbance 340 nm kinetic. inhibition, % at 10 µM. hit rate 0.41% among 190,000. AID 1066;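 active means inhibition above a set limit, the median over all tested compounds plus 3 SD, cut at about 9.5% in these data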;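 further: enzyme runs in reverse so mevalonate oxidation gives rising NADPH absorbance; 0% = complete reaction with DMSO and 100% = background rate lacking mevalonate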
# Ins promoter up: MIN6 insulin promoter up-regulation | z-score at 5 µM | hit rate 0.3% among 190,000 | AID 1625 | MIN6 insulin promoter-GFP reporter, high-content imaging; active compounds read high;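 active means z-score above 3 at 5 µM with at least 500 cells counted in the well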
# Autophagy mod: modulators of autophagy. MEF GFP-LC3 puncta imaging; test concentration mostly 10 µM. calls only at 10 µM (by protocol). hit rate 0.98% among 190,000. AID 463193;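 active means percentage of spot-positive cells more than 3 SD above its plate mean, without a fluorescence outlier flag or 80% toxicity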;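 further: spot-positive cell cutoff set from DMSO-treated cells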
# Active calls of the source: *; i = inactive; / = no result shown; + = active, no number.
SMILES,Insulin prom inh,HMGR II inh,Ins promoter up,Autophagy mod
C=CCNC(=O)/C(=C\c1ccc(Br)cc1)NC(=O)c1ccccc1OC,/,5,3.4*,i
C=CCN1C(=O)/C(=C2/Sc3ccc(OC)cc3N2C)SC1=NCc1ccccc1,/,5,1,+
CN(C)C=Nc1ccc(Cl)c(Cl)c1,/,/,-0.06,/
COc1cc2c(cc1NS(=O)(=O)N1CCCCC1)oc1ccccc12,-21,-1,1.8,i
Cc1ccnc(NC(=O)CCC(=O)N(CC(=O)NC2CCCCC2)Cc2cccs2)c1,-100,3,0.44,i
Cn1c(/C(C#N)=C/c2cccc(O)c2)nc2ccccc21,/,-8,0.28,i
Cc1ccc(S(=O)(=O)n2[nH]c(=O)cc2NC(=O)c2cccs2)cc1,/,11*,2,i
COC(=O)c1[nH]c2cccc(OC)c2c1NC(=O)CN1CCN(c2cccc(OC)c2)C(C)C1 (configuration not stated),12,-5,-1.5,i
CC(NC(=O)COC(=O)Cc1ccsc1)c1ccccc1 (configuration not stated),-7,0,0.93,i
COc1ccc(NC(=O)CSc2nnc(-c3cccs3)n2C)cc1OC,-15,-3,3.5*,i
Cc1c(N=C2N=C(NC(=O)NC(C)(C)C)c3ccccc32)c(=O)n(-c2ccccc2)n1C,/,3,-0.49,i
O=C1c2ccccc2C(=O)N1CCc1c[nH]c2ccc(O)cc12,/,0,/,i
O=[N+]([O-])c1cccc(Cl)c1NCCNS(=O)(=O)c1ccc(Cl)cc1,/,-1,0.04,i
COc1ccc(-c2nc3ccccn3c2/N=C/c2ccc(OC)c(OC)c2)cc1O,-26,1,-0.35,i
Cc1ccc(Nc2nc3c([nH]2)c(=O)n(C)c(=O)n3C)cc1,6,-2,3.3*,i
COc1ccc(C(O)(c2ccccc2OC)C(CN2CCOCC2)c2ccccc2)cc1 (configuration not stated),/,-3,-1.9,i
O=c1c(Cl)nc2cc(Cl)ccc2n1CCNc1ncc(C(F)(F)F)cc1Cl,-35,-5,-1.7,+
CCOC(=O)COc1ccc(C(=O)NC2CCCCC2)cc1,0,-6,4.2*,i
CCOc1cc(NC(=O)c2ccco2)c(OCC)cc1NC(=O)Cc1cccc(OC)c1,5,-2,-0.38,i
CCC1Oc2ccccc2N(CC(=O)NCc2ccco2)C1=O (configuration not stated),/,41*,-0.74,i
O=C(c1cc([N+](=O)[O-])ccc1N1CCCC1)N1CCCC1,-14,-4,3.1*,i
Cc1sc2ncnc(N=Nc3c(O)[nH]c4ccccc34)c2c1C,/,-9,0.2,i
NS(=O)(=O)c1ccc(CCNC(=O)c2cccc(OC(F)F)c2)cc1,-69,-7,-0.43,+
CCN1CCN(CCCOc2ccc(-c3ccccc3)cc2)CC1,-12,-2,-0.77,+
CC(=C\c1ccccc1)/C=C1/SC(=S)N(CCC(=O)Nc2ccccn2)C1=O,-7,-4,0.02,+
SMILES,Insulin prom inh,HMGR II inh,Ins promoter up,Autophagy mod
COc1ccc2c(C)cc(Sc3nnnn3-c3ccccc3)nc2c1,/,-4,-0.49,i
Cc1ccc([N+](=O)[O-])cc1S(=O)(=O)Nc1ccc(C(=O)N(C)C)cc1,/,-6,-0.87,+
CC1(C)CC(=O)C2=C(C1)OC(N)=C(C#N)C2c1cn(-c2ccccc2)nc1-c1ccc(F)cc1 (configuration not stated),/,1,-0.4,+
COc1cccc(N2CCN(c3ncnc4c3cnn4-c3ccc(C)cc3C)CC2)c1,/,-3,0.31,+
COc1ccc2c(CC(=O)Nc3ccc(OC)nc3)coc2c1,-45,-9,-0.14,+
CC(/C=N/Nc1ccc2nncn2n1)=C\c1ccccc1,/,/,-0.04,/
O=C1Cc2ccccc2Sc2ccc(O)cc21,/,-3,0.38,i
COc1cc2c(cc1OC)CN(C(C)C(=O)N1CCc3ccccc31)CC2 (configuration not stated),15,19*,/,i
S=C(Nc1ccccc1)N1CCOCCOCCN(C(=S)Nc2ccccc2)CCOCCOCC1,/,/,-0.29,/
Cc1ccc(-c2cn3c(n2)SCC3)cc1,53,-2,0.26,i
CCCn1c(CCc2ccccc2)n[nH]c1=S,/,3,-0.24,i
O=C(O)c1ccc(CNC(=O)c2ccc(Br)o2)cc1,9,-4,1.1,i
COc1ccc(C(=O)NNC(=O)c2cccc(F)c2)cc1,0,0,-0.18,i
NC(=O)c1ccccc1N/C=C/C(=O)c1ccc(Cl)cc1Cl,74*,-6,-0.1,i
CC1=CCC(C(=O)O)C(C(=O)Nc2ccc(-c3nc4ccc(C)cc4s3)cc2)C1 (configuration not stated),/,/,0.18,/
COc1ccc(/C=N/Nc2ccc(C(F)(F)F)cc2[N+](=O)[O-])cc1O,-10,-3,-0.57,i
Cc1cc(C(=O)CCl)c(C)n1-c1ccon1,82*,-4,-0.66,i
CCOC(=O)/C=c1\s/c(=C\c2ccc3cc(OC)ccc3c2)c(=O)n1CC(=O)NCc1ccc2c(c1)OCO2,-335,-1,0.98,+
Cc1cc(C)c(-c2c(O)c3cnn(-c4ccccc4)c3[nH]c2=O)c(C)c1,67*,-4,0.47,i
Cc1ccc(S(=O)(=O)NNC(=O)CCCCC(=O)NNS(=O)(=O)c2ccc(C)cc2)cc1,-61,13*,0.31,i
CC1CN(C(=O)CCn2c(=O)oc3ccccc32)CC(C)O1 (configuration not stated),/,1,8*,i
O=c1[nH]c(CN2CCN(Cc3ccc4c(c3)OCO4)CC2)nc2sc3c(c12)CCC3,/,/,3.5*,/
O=C(Nc1ccccc1)c1nn(-c2ccccc2)c(=O)cc1C(F)(F)F,7,-2,0.06,+
Fc1cccc(F)c1CSc1nc2ccccc2[nH]1,75*,-1,-0.51,i
O=S(=O)(c1ccc(Cl)cc1)n1c(Cc2ccccc2)nc2ccccc21,41,-2,-0.26,i
SMILES,Insulin prom inh,HMGR II inh,Ins promoter up,Autophagy mod
Nc1nc(CN2CCN(c3ccccc3F)CC2)nc(Nc2ccc3c(c2)OCCO3)n1,0,-1,-0.95,i
COc1ccc(NC(=O)CSc2nnc(-c3ccncc3)n2C)cc1,0,2,0.35,i
O=C(Cc1csc(Nc2nc(=S)[nH]c3ccccc23)n1)N1CCN(c2cccc(C(F)(F)F)c2)CC1,21,3,-0.65,+
O=C(NC(NC(=S)Nc1ccccc1C(=O)O)C(Cl)(Cl)Cl)c1ccccc1 (configuration not stated),11,17*,-0.15,i
CCn1c(SCC(=O)NC(C)C)nnc1-c1cccs1,-38,3,/,+
NC(=O)COC(=O)CC12CC3CC(CC(Br)(C3)C1)C2,21,-6,-0.32,i
Cc1ccc(CSCc2nc3ccccc3[nH]2)cc1,/,1,/,i
Cn1c(/C(C#N)=C/Nc2ccccn2)nc2ccccc21,11,-2,1.3,i
O=C(CSc1ccc(-c2cccc([N+](=O)[O-])c2)nn1)NC1CCCC1,56,-1,0,i
CCOc1ccc(C2C(C#N)=C(N)Oc3cc(C)oc(=O)c32)cc1 (configuration not stated),-33,16*,-0.17,i
